Measured values from the supplement of paper PMC3334620.
The full ranking holds about 33,000 sequences; the median of “E-score (-0.5 to 0.5)” is about -0.015, and the highest 2% start at about 0.3. The full list was thinned out, with the highest values kept by preference.

Target: T1, Abf1 (UniProt P14164)
T1 sequence: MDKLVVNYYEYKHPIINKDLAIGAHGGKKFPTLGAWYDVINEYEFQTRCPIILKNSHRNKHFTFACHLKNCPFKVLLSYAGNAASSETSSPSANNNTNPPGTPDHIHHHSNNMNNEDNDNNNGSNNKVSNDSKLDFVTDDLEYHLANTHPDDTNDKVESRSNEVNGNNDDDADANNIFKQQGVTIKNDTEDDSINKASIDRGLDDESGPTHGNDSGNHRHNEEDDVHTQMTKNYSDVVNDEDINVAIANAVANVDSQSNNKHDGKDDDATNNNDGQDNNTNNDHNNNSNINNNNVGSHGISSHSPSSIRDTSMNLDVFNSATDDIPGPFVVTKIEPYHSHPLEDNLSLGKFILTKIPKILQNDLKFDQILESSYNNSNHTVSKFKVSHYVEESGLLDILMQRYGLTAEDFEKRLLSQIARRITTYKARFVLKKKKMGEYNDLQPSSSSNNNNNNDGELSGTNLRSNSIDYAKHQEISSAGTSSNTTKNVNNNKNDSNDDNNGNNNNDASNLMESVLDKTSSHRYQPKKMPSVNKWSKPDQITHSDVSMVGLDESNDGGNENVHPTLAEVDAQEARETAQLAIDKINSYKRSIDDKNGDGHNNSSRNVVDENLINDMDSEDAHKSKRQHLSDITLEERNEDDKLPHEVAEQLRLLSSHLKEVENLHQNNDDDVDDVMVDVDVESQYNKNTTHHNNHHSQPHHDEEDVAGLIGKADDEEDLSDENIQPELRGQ
Assay: PBM E-score (8-mer binding enrichment) (E-score (-0.5 to 0.5)); higher = stronger / more preferred TF binding
Conditions: protein concentration: 200 nM; construct: GST-full length
Description: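 Universal 'all 10-mer' protein binding microarrays (Agilent AMADID 015681) probed with GST-tagged S. cerevisiae TFs (full-length or DBD) made by in vitro transcription/translation (PURExpress), about 100-200 nM. Bound TF was detected with fluorescent anti-GST. Each ungapped 8-mer (which stands for itself and its reverse complement) is scored by the PBM enrichment score (E-score), a modified Wilcoxon-Mann-Whitney statistic from -0.5 to +0.5, computed with the Universal PBM Analysis Suite. Scale: above 0.35 generally sequence-specific binding.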

| Sequence | PBM E-score |
| --- | --- |
| ATTTCGTG | 0.288 |
| GCTGACAA | 0.0133 |
| AAGATCGG | -0.163 |
| CGCCACCA | -0.138 |
| GCTTTATA | -0.0302 |
| TATGCACA | 0.018 |
| GTTTATGA | 0.11 |
| CATTATCA | 0.329 |
| AAGATGAA | -0.083 |
| ACCATAGA | -0.0622 |
| ATCGTAAG | 0.108 |
| CGCCGCCG | -0.223 |
| ATAAGTGA | 0.3 |
| ATTTTCCG | 0.1 |
| CCACGAAG | 0.0703 |
| ATCAGGAC | 0.103 |
| CTCTTGTC | 0.024 |
| AGCGTGCA | 0.0338 |
| TAGACGGA | 0.122 |
| CTTCGTCC | 0.0852 |
| CTGATATA | 0.107 |
| TCTACGAA | 0.301 |
| GCGAACAA | 0.0737 |
| CGCACGAC | 0.242 |
| ACGTACGG | 0.328 |

| Sequence | PBM E-score |
| --- | --- |
| GCGTGTCA | 0.0814 |
| AAGATAAC | 0.171 |
| CGTGCACG | 0.419 |
| AGATACGG | 0.129 |
| GCCGTTTA | 0.102 |
| CATCACAA | 0.0688 |
| CTACGGCA | 0.291 |
| TCGTGTAA | 0.343 |
| ATTAAGCC | 0.0493 |
| AAGATCAT | 0.289 |
| GAGACATA | 0.0808 |
| GAACTTAC | 0.0577 |
| GACGAATA | 0.232 |
| TCGTACCA | 0.322 |
| TAGTTCAA | -0.0129 |
| CCGTATAA | 0.418 |
| AATGAACT | -0.177 |
| ATATACGC | 0.146 |
| AAATACGA | 0.333 |
| AAACGACT | 0.152 |
| TCATGACA | 0.323 |
| AAGTCCCC | -0.149 |
| GGACCGCA | -0.155 |
| ATTATTAG | 0.164 |
| GCGTACAA | 0.197 |

| Sequence | PBM E-score |
| --- | --- |
| TTTGCAAA | 0.0778 |
| CGTACCAA | 0.353 |
| ACGTACAT | 0.244 |
| ACCACTGG | -0.103 |
| ATCGTAGA | 0.28 |
| ACGTCACG | 0.326 |
| ACGTATCG | 0.212 |
| TCGCATAA | 0.205 |
| ATATCAAA | 0.0352 |
| CCTTGAAG | -0.111 |
| AAAATGAT | 0.387 |
| AATGTCAG | -0.169 |
| AGACGATA | 0.27 |
| GAGAAGGA | -0.18 |
| CATCGTAA | 0.106 |
| AGGTGAGA | 0.0141 |
| CCTCTGAG | -0.215 |
| ATCTTATG | 0.0695 |
| CGGTGACG | 0.235 |
| TAGAGTGA | 0.248 |
| CCGCACGC | -0.186 |
| TCGCGGAA | 0.0001 |
| CTACGAAG | 0.215 |
| AAGAGAAA | -0.0161 |
| AGCATCAC | -0.0618 |

| Sequence | PBM E-score |
| --- | --- |
| ATCGTAAA | 0.234 |
| GTTCTTAA | 0.124 |
| GATGGGCA | -0.0389 |
| CAGAGGAA | -0.148 |
| CTGCCATA | -0.0819 |
| GACGAAAC | 0.344 |
| TAATATCA | 0.344 |
| AGTGGCAG | -0.0869 |
| AGTACCGG | -0.202 |
| ACGTACGC | 0.114 |
| ATGTACGC | 0.027 |
| AAGACAAC | 0.0616 |
| TACGAACA | 0.351 |
| GTATAAAC | 0.22 |
| CCTCGAGA | -0.0603 |
| GCGACAGA | -0.0736 |
| GGCATCAC | 0.0726 |
| ACAACGCT | -0.0795 |
| AGCCAGAG | -0.0331 |
| AAACGAAG | 0.108 |
| AACATCAT | 0.309 |
| AATCGTGG | 0.125 |
| AAGGGTTA | 0.0193 |
| AGTAACGG | 0.0792 |
| GGTGACGA | 0.276 |

| Sequence | PBM E-score |
| --- | --- |
| ACCGTACT | 0.286 |
| TATATTAA | 0.167 |
| CCCGGGCC | -0.304 |
| CACGGCGG | 0.00732 |
| CGACACGA | 0.298 |
| AAAGAAGG | -0.118 |
| CGATGACA | 0.319 |
| CAGTAATA | 0.304 |
| AAGATGAT | 0.304 |
| ACTGGTAC | -0.0194 |
| ATTAACCC | -0.086 |
| GCACGAAC | 0.269 |
| CTATATCA | 0.267 |
| ATTATCAG | 0.0821 |
| CTCACTTC | -0.0359 |
| CTCATGTC | 0.0937 |
| CGTACAAA | 0.408 |
| ACGACAAA | 0.369 |
| AGACTTCA | -0.0675 |
| ACACGTGA | 0.237 |
| TAACGATA | 0.36 |
| AATGACAC | 0.227 |
| ACTGGTCG | -0.0382 |
| ACTTGTCT | -0.0797 |
| AAGACATA | 0.103 |

| Sequence | PBM E-score |
| --- | --- |
| AATACGGC | 0.32 |
| TAATGAGA | 0.0631 |
| CGTACATA | 0.364 |
| ATGATATA | 0.403 |
| AGTGTCAT | 0.21 |
| ACCAAAAC | 0.0329 |
| AATGACAA | 0.397 |
| CCATCGCA | -0.0576 |
| CGTACTAA | 0.329 |
| GGTCGTAC | 0.212 |
| CGCCCGCG | -0.0644 |
| ATCACCGC | 0.311 |
| GGATGATA | 0.31 |
| AGGATATC | 0.24 |
| AAACCGTA | 0.221 |
| CAACTCGC | 0.0334 |
| AACCGGGC | -0.103 |
| CCGTCGTA | 0.282 |
| AATGGGTG | -0.0386 |
| AGCACTGG | -0.168 |
| ACGTATAA | 0.304 |
| AGTTATCA | 0.302 |
| CGATATTC | 0.225 |
| GGTACGTA | 0.0572 |
| CGTGCAAC | 0.247 |

| Sequence | PBM E-score |
| --- | --- |
| CGTACGTC | 0.359 |
| AAACGACG | 0.238 |
| CCACGGCG | 0.142 |
| CTAGGGCA | -0.273 |
| AACGAAAC | 0.101 |
| ACGTCACC | 0.22 |
| ATGTTCTG | 0.093 |
| GCCAGCAC | -0.0263 |
| ACGATGGC | 0.0358 |
| ACTGATCT | 0.0694 |
| GCCATAGC | -0.055 |
| CAATCACC | 0.0554 |
| ATGGTACA | -0.0607 |
| CGTGCCAG | 0.148 |
| ACGATATA | 0.289 |
| GCGTGACA | 0.369 |
| ATGGTTTC | -0.0221 |
| ACGATACG | 0.334 |
| ACTGACTC | -0.262 |
| ATGCCACC | -0.148 |
| GTAAGAAA | 0.176 |
| CACACGGA | 0.0992 |
| CCCCTGGA | -0.17 |
